PHOSPHO1 block – PubChem AID 1565 | inhibition, % at 13.3 µM | Phosphoethanolamine/phosphocholine phosphatase (Homo sapiens), Q8TCT1 | actives 1.1% (n = 290,000) | recombinant PHOSPHO1, absorbance phosphatase assay; in the data active = inhibition above about 60%
CTSL1 counter – Fasciola hepatica cathepsin L1 inhibitors, primary screen, counter-screen for PFM18AAP inhibitor project, biochemical, QFRET, fluorogenic peptide substrate. recombinant F. hepatica cathepsin L1, Z-Leu-Arg-MCA fluorescence. inhibition, % at 5.96 µM. actives 0.49% (n = 300,000). AID 1906, 2009;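 active = inhibition above the mean of all tested compounds plus 3 SD, set per screening campaign, cut at about 17% in these data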
HNF4A DNA FP – change in binding of human HNF4A to DNA, primary screen, biochemical, fluorescence polarization, FITC-DNA; 1 h; actives 0.3% (n = 360,000); activity change, % at 10 µM; in the data active = activity change above about 30%, passing the limit was not always enough
Target sequence (P41235 whole entry, looked up): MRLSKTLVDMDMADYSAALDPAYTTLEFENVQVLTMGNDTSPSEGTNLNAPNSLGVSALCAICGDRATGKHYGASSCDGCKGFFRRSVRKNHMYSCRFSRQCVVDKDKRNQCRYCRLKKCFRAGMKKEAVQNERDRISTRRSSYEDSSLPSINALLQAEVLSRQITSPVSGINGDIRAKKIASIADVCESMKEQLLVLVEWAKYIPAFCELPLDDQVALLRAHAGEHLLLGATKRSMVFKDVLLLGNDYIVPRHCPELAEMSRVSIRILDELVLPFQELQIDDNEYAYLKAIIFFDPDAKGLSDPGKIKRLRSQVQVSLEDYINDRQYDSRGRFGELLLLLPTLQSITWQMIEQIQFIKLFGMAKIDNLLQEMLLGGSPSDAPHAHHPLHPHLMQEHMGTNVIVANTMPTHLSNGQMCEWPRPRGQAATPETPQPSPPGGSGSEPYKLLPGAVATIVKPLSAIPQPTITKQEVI
NRP1-CendR mod – modulators of CendR peptide binding to NRP-1, primary screen, biochemical, fluorescence polarization, uHTS. FAM-RPARPAR peptide binding to NRP-1. inhibition, % at 25 µM. actives 0.85% (n = 360,000);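 active = inhibition or corrected inhibition above about 18%, plus a signal ratio from 0.5 to 1.5, limit read from the data, passing the limit was not always enough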
Rpn11 inh – Rpn11 (PSMD14) deubiquitinase inhibitors, primary screen, biochemical, fluorescence polarization, uHTS; 26S proteasome non-ATPase regulatory subunit 14 (Homo sapiens), O00487; human 26S proteasome, Ub4-pepOG fluorescence polarization; 20S core pre-blocked with epoxomicin; inhibition, % at 20 µM; actives 0.59% (n = 360,000); AID 588493, 2011;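 active = inhibition at 20 µM, scaled to each plate's controls, above about 33%, limit read from the data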
TPT1 inhibitor – Candida albicans TPT1 enzyme inhibitors, primary screen, biochemical, fluorescence polarization. AID 1962, 2009. tRNA 2'-phosphotransferase TPT1 (Candida albicans SC5314). actives 0.81% (n = 300,000). inhibition, % at 5 µM. recombinant caTPT1, FP RNA substrate dephosphorylation;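 active = inhibition above the mean of all tested compounds plus 3 SD, set per screening campaign, cut at about 24% in these data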
Numbers stand for hits; i = inactive; nt = no result given. Shown are actives, neighbours in structure and some others; about 3.3% of the full set was active somewhere.

SMILES	PHOSPHO1 block	CTSL1 counter	HNF4A DNA FP	NRP1-CendR mod	Rpn11 inh	TPT1 inhibitor
Cc1cc(NC(=O)Nc2cc(Cl)ccc2C)no1	i	i	i	19.5	i	i
COCCn1c(SCC(=O)Nc2ccc3c(c2)OCCO3)nnc1C(C)C	i	i	i	i	i	i
Cc1sc(-n2c(C)ccc2C)c(C#N)c1C	95	i	i	i	i	i
c1ccc2c(CNc3ccc(CNc4ncn[nH]4)cc3)cccc2c1	i	i	i	32	i	i
CCOC(=O)c1sc2nc3n(c(=O)c2c1C)CCC(C)CC3 (centres undefined)	78	i	i	i	i	i
COc1ccc(S(=O)(=O)N2CCCCC2)cc1NC(=O)c1c(F)cccc1Cl	nt	nt	i	26	i	nt
Cc1ccc(NC2CCCN(C(=O)c3ccc4nccnc4c3)C2)cc1C (centres undefined)	i	nt	i	43.3	i	nt
COc1ccc(S(=O)(=O)NN=C2CCCCC2)cc1	74	i	i	i	i	i
COc1ccc(N=Cc2c(O)[nH]c3ccccc23)cc1	i	i	i	i	i	i
CCOc1cccc(C2C(C(=O)c3ccc(C)o3)=C(O)C(=O)N2c2nccs2)c1 (centres undefined)	71.1	i	i	i	i	i
CCOc1ccc(/C=C/C(=O)N(CC)CC(=O)Nc2c(F)cccc2F)cc1OC	nt	nt	i	22	i	nt
CC1(C(=O)Nc2cccc3c2CCCC3)CCN1C(=O)CCC1CCCC1 (centres undefined)	nt	nt	i	i	i	nt
CCCCc1n[nH]c(=S)n1Cc1ccc(C)cc1	i	i	i	27	i	i
CCOC(=O)CNC(=O)N1CCCC(N(C)CCc2ccccc2)C1 (centres undefined)	i	i	i	i	i	i
Cc1cc(=O)n2c(n1)NC(Nc1cccc(C)c1C)=NC2c1ccccc1 (centres undefined)	i	i	i	i	i	i
O=C(Nc1ccc(Oc2ccccc2)nc1)C1CCN(Cc2cccc(F)c2)CC1	i	i	i	27	i	i
COc1ccc(Cl)cc1Cn1c(C)c(C(=O)NCc2cccc(C(F)(F)F)c2)sc1=O	nt	nt	i	27.0	i	nt
S=c1[nH]c(-c2ccccc2)cn1/N=C/c1ccncc1	70	i	i	i	i	i
CCCCCCCCC[n+]1cccc2c3ccccc3ccc21	i	i	i	33	i	i
CC1(c2nnc(-c3ccc(F)cc3)o2)CC(c2ccc(F)cc2)=NO1 (centres undefined)	i	i	i	24.5	i	i
CCNC(=O)C1CCCN(c2nc(C)cc(C)n2)C1 (centres undefined)	i	i	i	i	i	i
CCCC(=O)Nc1cc(OC)c(NC(=S)Nc2ccc(CC)cc2)cc1OC	nt	nt	i	i	i	nt
Cc1ccc(NC(=O)c2ccc(NCCN)c([N+](=O)[O-])c2)cc1Cl	i	i	i	i	i	i
O=C(O)/C=C/c1ccc2ccccc2n1	i	i	i	i	i	i
COCCn1c(=NC(=O)c2sc3ccccc3c2Cl)sc2cc(S(N)(=O)=O)ccc21	i	22	i	i	i	i
SMILES	PHOSPHO1 block	CTSL1 counter	HNF4A DNA FP	NRP1-CendR mod	Rpn11 inh	TPT1 inhibitor
Cn1c(CC(=O)Nc2ccccc2Cl)nnc1SCC(=O)NC1=NCCS1	i	i	i	i	i	i
Cc1onc(-c2c(Cl)cccc2Cl)c1C(=O)c1c[nH]c(C(=O)NCCCN2CCOCC2)c1	i	i	i	23.1	i	i
Cc1nc(NC(=O)c2ccco2)sc1-c1csc(Nc2ccc(Cl)cc2Cl)n1	i	i	i	i	i	i
COc1ccc2[nH]cc(C(=O)CCl)c2c1	i	74	i	i	i	i
COc1ccc(CN(CCNC(=O)CCCCC(=O)NCCN(Cc2ccc(OC)cc2)C(C)C)C(C)C)cc1	nt	i	i	i	i	i
Cc1cc(S(=O)(=O)Nc2ccc(N(C)C)cc2)c(C)s1	66.6	i	i	i	i	i
S=c1[nH]ncn1/N=C/c1ccccc1	89	i	44	i	i	i
COc1ccc(C2C(C(=O)NCCN3CCOCC3)c3ccccc3C(=O)N2C)cc1OC (centres undefined)	i	i	i	i	i	i

High-throughput results from PubChem.
